Measured values published in the supplement of paper PMC10681739.

Columns and labels:
ETS1 [1] = biological target: T1, ETS1 (UniProt P14921); assay: ETS1 binding intensity (PBM fluorescence), ETS1 alone (arbitrary fluorescence units); higher = stronger binding; settings: ETS1 concentration 1 nM; RUNX1 concentration 0 nM
T1 sequence: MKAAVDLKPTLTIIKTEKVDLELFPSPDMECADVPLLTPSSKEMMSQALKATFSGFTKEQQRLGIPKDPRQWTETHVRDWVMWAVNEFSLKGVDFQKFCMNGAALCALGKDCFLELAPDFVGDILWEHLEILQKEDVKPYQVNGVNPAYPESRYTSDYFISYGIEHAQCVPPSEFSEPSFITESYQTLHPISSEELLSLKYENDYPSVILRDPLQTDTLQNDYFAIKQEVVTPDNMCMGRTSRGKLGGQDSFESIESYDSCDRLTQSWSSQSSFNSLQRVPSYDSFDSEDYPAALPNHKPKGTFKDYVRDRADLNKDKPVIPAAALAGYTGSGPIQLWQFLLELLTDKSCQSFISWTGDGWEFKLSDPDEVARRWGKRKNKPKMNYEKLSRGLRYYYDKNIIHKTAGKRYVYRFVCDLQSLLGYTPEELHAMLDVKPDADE

ETS1 [2] = biological target: T1, ETS1; assay: ETS1 binding intensity (PBM fluorescence) in presence of RUNX1, normalised to ETS1-only experiment (arbitrary fluorescence units); higher = stronger binding; settings: ETS1 concentration 1 nM; RUNX1 concentration 25 nM

Row | Sequence | ETS1 binding intensity (ETS1 [1]) | ETS1 binding intensity (ETS1 [2])
1 | CCTGACTCTGGGTTTCCTCCCAGCCACAGACACCTG | 459 | 412
2 | AAAGAGAAAGGAAACAAAGTATAGCACCACAGTGAG | 475 | 554
3 | ACGGACAGAATTTCCTCCCCCGTCACCACAGCGACC | 686 | 728
4 | TGGCTTCCTGTCTGTCCTTCATCAGCCCACAGAGGC | 517 | 529
